Bioassay records: PubChem BioAssay, National Center for Advancing Translational Sciences (NCATS)
Only some compounds are listed: those with a hit (about 8.8% of all), similar ones and a draw of the others.
HTT cytoprotect: qHTS Multiplex Assay to Identify Dual Action Probes in a Cell Model of Huntington: Cytoprotection (ATP); PC12 HTT-Q103 induced, cytoprotection, ATP luminescence, 40 h; Potency, µM (top dose mostly 56.4 µM), most hits filed as activators; 230,000 tested, 0.14% active; AID 1471, 2008; further: nearly all actives have a fitted effect of over 45% in size
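Quantitative HTS on tebufenozide-induced (100 nM) PC12 cells expressing HTTQ103 exon 1–GFP; compounds tested as a concentration series; survival measured via cellular ATP.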
HttQ103 aggreg: qHTS Multiplex Assay to Identify Dual Action Probes in a Cell Model of Huntington: Aggregate Formation (GFP) | PC12 HttQ103-GFP aggregates, Acumen cytometry, 40 h | Potency, µM (highest dose often 46.1 µM), hits mostly inhibitors | 220,000 tested, 1.1% active | AID 1688, 2009; further: nearly all actives have a fitted effect of over 60% in size
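PC12 cells stably carrying ecdysone-inducible HTT exon 1 Q103–GFP were induced with tebufenozide (100 nM final) and treated with library compounds in titration. GFP aggregates in lysates were counted by laser scanning cytometry.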
ALDH1A1 block: qHTS Assay for Inhibitors of Aldehyde Dehydrogenase 1 (ALDH1A1). Aldehyde dehydrogenase 1A1 (Homo sapiens), P00352. Purified ALDH1A1, NADH fluorescence, propionaldehyde substrate. Potency, µM (top dose mostly 75.3 µM), most hits filed as inhibitors. 220,000 tested, 7.3% active. AID 1030, 2008; active means well fitted inhibition curve with a large enough effect, not every such curve was filed as active; inconclusive means small, poorly fitted or top-dose-only effect, or another doubt; inactive means no such curve, though single readings can be large or run the other way
Target sequence (P00352 whole entry, looked up): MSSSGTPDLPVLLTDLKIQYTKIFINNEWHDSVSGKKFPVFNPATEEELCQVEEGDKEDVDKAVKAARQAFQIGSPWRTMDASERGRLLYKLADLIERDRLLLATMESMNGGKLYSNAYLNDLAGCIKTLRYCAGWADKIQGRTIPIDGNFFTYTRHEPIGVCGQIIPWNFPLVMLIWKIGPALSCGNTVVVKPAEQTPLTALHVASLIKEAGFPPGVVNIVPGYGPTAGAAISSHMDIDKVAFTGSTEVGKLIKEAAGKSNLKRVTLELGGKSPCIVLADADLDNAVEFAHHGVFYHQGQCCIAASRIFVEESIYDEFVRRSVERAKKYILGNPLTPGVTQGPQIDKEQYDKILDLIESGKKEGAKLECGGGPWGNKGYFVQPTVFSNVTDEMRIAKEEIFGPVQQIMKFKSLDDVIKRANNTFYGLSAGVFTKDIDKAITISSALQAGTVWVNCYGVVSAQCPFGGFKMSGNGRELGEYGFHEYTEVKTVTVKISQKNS
Lamin A splicing: qHTS Assay for Modulators of Lamin A Splicing | HeLa LMNA splicing GFP/RFP minigene ratio, 48 h | Potency, µM (doses to about 46.1 µM), hits mostly inhibitors | 200,000 tested, 0.01% active | AID 1487, 2009; active means well fitted inhibition curve with a large enough effect in the signal ratio, with a control signal flat, not every such curve was filed as active; inconclusive means small, poorly fitted or top-dose-only effect, or effect the other way, or a change in a side signal; the % refers to the signal ratio
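S3 HeLa stable clones carrying a lamin A-EGFP splicing minigene plus DsRed2 were seeded at 600 cells/well in Opti-MEM with 2% FBS, pin-dosed and incubated 48 h at 37°C. Acumen cytometry (488 nm) gave the GFP/RFP total-intensity ratio.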
HPGD inh: qHTS Assay for Inhibitors of HPGD (15-Hydroxyprostaglandin Dehydrogenase); purified HPGD, NADH fluorescence kinetic, PGE2 substrate; AID 894, 2007; Potency, µM, most hits filed as inhibitors; 150,000 tested, 4.3% active; 15-hydroxyprostaglandin dehydrogenase [NAD(+)] (Homo sapiens), P15428; active means well fitted inhibition curve with a large enough effect, not every such curve was filed as active; inconclusive means small, poorly fitted or top-dose-only effect, or another doubt; inactive means no such curve, though single readings can be large or run the other way
Target sequence (P15428 whole entry, looked up): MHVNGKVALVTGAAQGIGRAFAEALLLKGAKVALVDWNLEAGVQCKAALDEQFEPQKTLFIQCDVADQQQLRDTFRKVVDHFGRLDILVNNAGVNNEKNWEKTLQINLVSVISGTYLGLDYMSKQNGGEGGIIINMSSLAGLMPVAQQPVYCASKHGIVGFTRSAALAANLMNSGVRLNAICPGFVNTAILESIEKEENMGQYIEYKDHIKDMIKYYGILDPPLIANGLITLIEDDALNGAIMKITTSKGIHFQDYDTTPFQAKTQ
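20 nM HPGD preincubated 15 min at room temperature with compound in 50 mM Tris-HCl pH 8, 0.01% Tween 20. Started with 1 mM NAD+ and 30 uM prostaglandin E2; NADH fluorescence (360/450 nm) read 5 times over 30-s intervals, last minus first.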
A number is an active result; 0 = inactive; ? = inconclusive; - = no result given; [ ] = dose if it differs, or a comment. Unless noted, the call rests on the fitted dose curve; in most records, active means well fitted curve in the direction sought with a large enough effect; inconclusive means small, poorly fitted or top-dose-only effect, or another doubt; inactive means no such curve, though single readings can be large; an effect the other way counts as inactive or inconclusive.

SMILES	HTT cytoprotect	HttQ103 aggreg	ALDH1A1 block	Lamin A splicing	HPGD inh
Cc1[nH][nH]c(=O)c1C(c1ccc(-c2ccc(Cl)c(Cl)c2)o1)c1c(C)[nH][nH]c1=O	0	0	10µM	0	?
COC(=O)C(C(=O)OC)C(Cc1cc(F)cc(F)c1F)NC=O (stereo not given)	0	-	0	-	0
CC(C)N(CC#CCC1(O)c2ccccc2-c2ccccc21)CCO	0[10 µM]	0	20µM	0	0
COc1cc([N+](=O)[O-])ccc1NC(=O)Cn1ccsc1=N	0[10 µM]	0[9.22 µM]	8.9µM	-	-
COc1ccc(C(C)=O)cc1COC(=O)c1cccnc1SC	0	0	10µM	0	-
O=Cc1cn(CC(=O)N2CCCCCC2)c2ccccc12	0[10 µM]	0[9.22 µM]	-	-	-
Cc1cn2c(=O)cc(COC(=O)COc3ccccc3C)nc2s1	-	-	-	0	-
CC(C)CC(=O)Nc1nc(=S)ss1	0	0	3.5µM	0	14µM
Cc1ccc(NC2=NC(c3ccc(F)cc3)n3c(nc(C)cc3=O)N2)cc1 (stereo not given)	0[10 µM]	0[9.22 µM]	-	-	-
CCn1cc(NC(=O)CCl)c(C)n1	0[10 µM]	0[9.22 µM]	4.5µM	?	-
CC(=O)N1C2(C=CC1(C)C(=O)NCc1ccccn1)CCCCC2 (stereo not given)	0	-	?	-	0
O=[N+]([O-])c1cccc2c3c([nH]c12)CCCC3	0[10 µM]	0[9.22 µM]	-	-	-
COc1ccccc1NC(=O)c1ccc(-c2ccccc2[N+](=O)[O-])o1	0	0	7.9µM	-	-
Cc1cccc(-c2nnc(SCC#N)n2-c2cccc(Cl)c2)c1	0[1.9 µM]	0	?	0	0
CC(=O)c1cccc(N=c2scc(-c3ccc(S(=O)(=O)N4CCOCC4)cc3)n2CCO)c1	-	?	25µM	?	0
COC(=O)c1cc(=O)nc2scc(C)n12	0	0	22µM	0	0
CCOCCn1c(SCc2ccc(F)cc2)nc2c1c(=O)[nH]c(=O)n2C	0	0	0	0	0
CCC(C)(C)n1nnnc1CN1CCC(NC(=O)c2ccccc2C)CC1	0[10 µM]	0	?	0	0
COc1ccc(NC(=O)CN2CCN(C3c4ccccc4-c4ccccc43)CC2)cc1	0	?	22µM	?	0
CC(C)c1ccc(S(=O)(=O)N2CCN(CC(=O)Nc3ccccc3C(F)(F)F)CC2)cc1	-	-	-	0	-
Cc1ccc(-n2nnc3c(SCC(=O)NCc4ccco4)ncnc32)cc1	0[10 µM]	?	0	0	?
Cc1ccc2c(c1)N(C(=O)N1CCC(C(=O)Nc3cccc(F)c3)CC1)CCO2	-	-	-	0	-
COc1cccc2c1CCC1=CC(=O)CC[C@@]12C	-	-	?	-	0
O=C(N/N=C/c1c(O)n(-c2ccccc2Cl)c(=O)c2ccccc12)C1COc2ccccc2O1 (stereo not given)	0[10 µM]	13µM	?	?	?
Cc1cc(C)nc(SCNC(=O)c2ccccc2)n1	0[10 µM]	0	0	0	14µM
SMILES	HTT cytoprotect	HttQ103 aggreg	ALDH1A1 block	Lamin A splicing	HPGD inh
Cc1cccc(Nc2nc(N)nc(CN3CCN(Cc4ccc5c(c4)OCO5)CC3)n2)c1	0[0.074 µM]	0	14.1µM	?	0
O=C(CSc1nnc(SCC(=O)NCc2ccc3c(c2)OCO3)s1)NCc1ccc2c(c1)OCO2	0	0	0	0	0
O=C(/C=C/c1cccc(F)c1)c1ccc(N2CCOCC2)cc1	0[10 µM]	0[9.22 µM]	13µM	-	-
CC(C(=O)Nc1cccnc1)C1Sc2ccccc2NC1=O (stereo not given)	0[10 µM]	0[9.22 µM]	0	-	-
COc1ccc(NC(=O)C2CCCN(c3c4c(nc5ncnn35)CCC4)C2)cc1OC (stereo not given)	0	0	0	?	0
O=c1[nH]c(C(F)(F)F)nc2c1nnn2Cc1ccccc1F	0	0	0	0	17.8µM
CC1CCN(C(=O)C2CCN(CCCc3ccccc3)CC2)CC1	0[10 µM]	0	?	0	0
CCOC(=O)C(NC(=O)N(C)C)(Nc1sc(C)c(CC)c1C#N)C(F)(F)F (stereo not given)	0[10 µM]	0	?	0	14.1µM
O=C(NNc1ccccn1)C(c1ccccc1)c1ccccc1	0	0	0	0	-
CCCc1[nH]nc2c1C(c1ccccc1OCC)C(C#N)=C(N)O2 (stereo not given)	0[10 µM]	0	0	0	0
O=C(Nc1nnc(-c2ccc3c(c2)CCCC3)o1)c1ccccc1Cl	0	11µM	0	0	0
Cc1nn(-c2ccc(N3CCOCC3)nn2)c(C)c1CCC(=O)NCc1ccc(Cl)cc1	-	-	-	0	-
COc1ccc(COC(=O)c2ccc(N3CCCC3=O)cc2)cc1F	0	0	0	?	14µM
CCCC(CCC)C(=O)Nc1cc(-c2cn3cccnc3n2)ccc1OC	-	-	-	0	-
Cc1ccc(S(=O)(=O)c2cn(Cc3cccc(F)c3)c3cc(N4CCCC4)c(F)cc3c2=O)cc1	-	-	-	0	-
CCC(CO)[n+]1c(C)cc(/C=C2\Sc3ccccc3N2Cc2ccccc2)cc1C (stereo not given)	0[10 µM]	20µM	?	?	?
N#Cc1cc2c(nc1SCc1ccc(Cl)nc1)CCCCC2	0[10 µM]	0[9.22 µM]	-	-	-
Cc1cc(N=Cc2c(O)ccc3cc(Br)ccc23)no1	-	0	1.78µM	?	10µM
O=C(OCc1nnc(-c2ccccc2)o1)c1cc2ccccc2cc1O	0	0	0	0	-
O=C(NCc1ccc(Cl)cc1)NC1COc2ccccc2C1 (stereo not given)	-	-	-	0	-
CCCCN(C)CCNC(=O)c1ccc2c(c1)NC(=O)CN2	-	-	-	0	-
N#C/C(=C\c1ccncc1)c1nc2ccccc2c(=O)[nH]1	0	0	7.9µM	?	-
CCCN1CCOC(CC(=O)Nc2ccc([N+](=O)[O-])cc2)C1=O (stereo not given)	0	0	8.9µM	-	-
O=C(c1sc2cc([N+](=O)[O-])ccc2c1Cl)N1CCOCC1	0[10 µM]	0	0	0	15.8µM
CCOC(=O)C1=C(C)NC(=S)NC1c1cccc(O)c1 (stereo not given)	0	-	1.1µM	-	?
SMILES	HTT cytoprotect	HttQ103 aggreg	ALDH1A1 block	Lamin A splicing	HPGD inh
Cc1cc(NC(=O)c2ccc3c(c2)C(=O)N(CCC(C)C)C3=O)no1	0	0	?	0	0
Cc1ccc(CN2C(=O)N/C(=C/c3ccc(-c4ccc(C(=O)O)cc4)o3)C2=O)cc1	0[10 µM]	0[9.22 µM]	-	-	-
N#C/C(=C\c1ccccc1)C(=O)OCC(=O)N1CCCC1	0[10 µM]	0	?	0	-
C=C(C)C1Cc2c(C)nn(-c3nc(C)cc(C)n3)c2C1 (stereo not given)	0	0	20µM	?	0
Oc1ccccc1NCC(O)Cn1ccc2ccccc21 (stereo not given)	0	0	14µM	0	-
O=C(c1csc2ccccc12)N1CCCCCC1	0	?	0	?	0.013µM
Cc1sc(C2C(C#N)=C(N)N(c3ccc(Cl)cc3)C3=C2C(=O)CCC3)cc1CN1CCOCC1 (stereo not given)	-	-	-	0	-
